Source: PubChem (National Center for Advancing Translational Sciences (NCATS))
This is a sample that favours compounds with a hit; in the whole collection about 20% have one here.
HCMV antiviral: qHTS Assay for inhibitors of the human cytomegalovirus (HCMV). activity change, negative = inhibition, % at 57.5 µM. 410,000 compounds, 4.5% hits. HFF cells, HCMV-luciferase reporter, 72 h; active compounds read low. AID 1259415, 2018; in the data active = activity change below about -60%; inconclusive = no clear call, values can overlap the other calls; inactive = above about -39%; note: % is set by controls: 0 for no effect and ±100 for the full control effect
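Two compound doses tested in HFFs infected with HCMV-luciferase, MOI 1 PFU/cell, 72 h at 37C. Lysate luminescence read with OneGlo; data normalized against buffer-only and 10uM Salinomycin inhibitor controls.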
Pf growth 96h: Primary qHTS for delayed death inhibitors of the malarial parasite plastid, 96 hour incubation | P. falciparum luciferase reporter growth, 96 h | Potency, µM (highest dose often 28.7 µM), without a hit: at the top dose activity change, negative = inhibition, actives largely listed as inhibitors | 320,000 compounds, 6.9% hits | AID 504834, 2011; note: potency is the fitted concentration of half-maximal effect; % is set by controls: 0 for no effect and ±100 for the full control effect
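Luminescence readout: decreased luciferase signal marks inhibited growth of reporter-expressing P. falciparum in infected red cells (2% hematocrit, 0.05% parasitemia final), exposed to compound two generations (96 h, 37 C, 5% CO2).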
Pf growth 48h: Primary qHTS for delayed death inhibitors of the malarial parasite plastid, 48 hour incubation | Potency, µM (highest dose often 28.7 µM), without a hit: top-dose activity change, negative = inhibition, usual class: inhibitors | AID 504832, 2011 | P. falciparum luciferase growth in erythrocytes, 48 h | 310,000 compounds, 5.9% hits; note: potency is the fitted concentration of half-maximal effect; % is set by controls: 0 for no effect and ±100 for the full control effect
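Luminescence readout; reporter = integrated firefly luciferase in P. falciparum. RBC culture at 2% hematocrit, 0.1% parasitemia final, 37 C/5% CO2; decreased signal taken as growth inhibition.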
CHX counter: Cycloheximide Counterscreen for Small Molecule Inhibitors of Shiga Toxin | max response, % | 300,000 compounds, 12% hits | cell reporter, cycloheximide protein synthesis inhibition counterscreen; in the data active = max response mostly above about 13%, no sharp cut-off; inactive = mostly below about 14%; note: read at 38.3 µM for the half of the compounds with a filed dose; 0% is about no effect
Shiga inhibitor: A qHTS for Small Molecule Inhibitors of Shiga Toxin | AID 2315, 2010 | inhibition, % at 38.7 µM | 290,000 compounds, 9.2% hits | Vero cells, Shiga toxin protein synthesis inhibition reporter; in the data active = inhibition mostly above about 28%, no sharp cut-off; inactive = mostly below about 43%; note: 0% is about no effect
Active calls of the source: *; ? = inconclusive; nt = not tested or not shown. Unless noted, calls come from the whole dose curve; as a rule, active = well fitted inhibition curve with a large enough effect; inconclusive = small, poorly fitted or top-dose-only effect, or another doubt; inactive = no such curve, though single readings can be large or run the other way.

SMILES | HCMV antiviral | Pf growth 96h | Pf growth 48h | CHX counter | Shiga inhibitor
CC1(C)CN(c2ccc(N3CC(C)(C)C3=O)cc2)C1=O | 49.6 | 99.6% | 63.0% | 39.0* | 69.3*
CCOC(=O)C(=CNc1cc(C(F)(F)F)ccc1N1CCOCC1)C(=O)OCC | -17.0 | ? | 4.15µM* | -1.8 | -3.5
COc1ccccc1OCC(=O)N(Cc1nc(-c2ccccc2)no1)C1CCCCC1 | 14.0 | nt | 13.1µM* | 15.1* | 42.9
Cc1ccc(CC(=O)Nc2nccs2)cc1 | -66.8* | 1.5% | 38.0% | 8.7 | 18.6
CCCCNC(=O)C1(C)CCC(=O)N1CCOc1ccccc1 (stereo not drawn) | -13.7 | nt | nt | nt | nt
O=C(Nc1ccc(Cc2ccncc2)cc1)C1CCC(N2C(=O)C3C4C=CC(C5CC45)C3C2=O)CC1 (stereo not drawn) | -84.9* | nt | ? | -2.2 | -8.2
CC(=O)c1cccc(NC(=S)NC(=O)c2ccc(Cl)cc2)c1 | 23.1 | 38.7% | 90.7% | 62.9* | 65.5*
O=C(Nc1ccc(Br)cc1)c1cccc(N2C(=O)C3C4CCC(C4)C3C2=O)c1 (stereo not drawn) | -81.3* | -7.0% | -7.0% | 9.2 | -34.0
O=C(/C=C/c1nc2ccccc2s1)N1CCCCCC1 | -19.5 | 44.7% | 355.7% | 35.4* | 52.6*
CC(=O)N1c2ccccc2CC1C(=O)N1CCN(c2cc(Cl)ccc2C)CC1 (stereo not drawn) | 6.5 | nt | nt | nt | nt
COc1ccc([C@H]2CC(=O)C=C(c3ccccc3)C2)cc1OC | 8.3 | ? | ? | nt | nt
O=C(OCc1cn([C@@H]2C[C@H](c3ccccc3)N(C(=O)c3cccs3)C[C@H]2O)nn1)c1ccccc1 | 19.2 | nt | nt | nt | nt
CC1CC(C)CN(C(=O)COC(=O)c2ccc3c(c2)OCO3)C1 (stereo not drawn) | ? | 99.6% | 97.8% | nt | nt
O=C1c2cccc3c([N+](=O)[O-])ccc(c23)C(=O)N1c1nccs1 | -94.8* | 21.5% | 11.3% | -1.2 | -13.3
COc1ccc(C2CC(C)(c3ccc(OC)cc3OC)Nc3ccccc3N2)c(OC)c1 (stereo not drawn) | -8.9 | 0.0% | 130.7% | 30.3* | 63.3*
COc1ccc(-c2nnc(SCC(=O)c3ccc[nH]3)o2)cc1 | 96.0 | nt | 171.1% | 35.9* | 151.4*
c1ccc(Nc2nc(-c3ccncc3)cs2)cc1 | 177.2 | 13.7% | 115.8% | 60.1* | 47.0*
Nc1c(C(=O)Nc2cccc(F)c2)nnn1-c1cccc(C(F)(F)F)c1 | 16.1 | ? | 156.2% | 18.5* | 59.5*
Cc1cccc(NC(=O)NNC(=O)COc2ccc([N+](=O)[O-])cc2)c1C | 38.8 | ? | -3.1% | -4.5 | -15.9
CCOC(=O)C1=C(COc2ccccc2)NC(=O)NC1c1ccc(Br)cc1 (stereo not drawn) | -23.4 | 3.29µM* | ? | -1.7 | -8.9
O=C(N/N=C1/CC(c2ccccc2)Oc2ccccc21)C1CC1 (stereo not drawn) | -21.1 | -11.4% | -14.0% | -4.5 | 23.0
CCSc1ccc(-c2nn(-c3ccccc3)cc2/C=C(/C#N)C(=O)NCCCOC)cc1 | -5.7 | ? | 1.85µM* | -3.9 | -6.9
CC(C)c1cc(=O)oc2c3c4c(cc12)CCCN4CCC3 | -28.6 | 32.9% | 11.7µM* | -4.2 | -20.0
O=C(NCCc1ccccc1)C(=S)N1CCCCC1 | 19.9 | -6.5% | 11.9% | 1.7 | -2.9
COc1ccc(/C=C/C(=O)N2CCCc3ccccc32)c(OC)c1 | 48.9 | ? | ? | 14.0* | 46.6
SMILES | HCMV antiviral | Pf growth 96h | Pf growth 48h | CHX counter | Shiga inhibitor
CC(=O)Nc1c(C)nn(-c2ccccc2)c1N1CCC(C(=O)NCc2cccc(Cl)c2)CC1 | 18.6 | nt | nt | nt | nt
O=C(Nc1cccc(Cl)c1Cl)Nn1cnnc1 | -8.7 | 206.5% | 0.0% | 0.6 | -8.6
CCN(CC)CCN1CCn2c3c(c4cc(C)ccc42)CCCC31 (stereo not drawn) | ? | 9.28µM* | 3.7µM* | 10.5 | 8.9
Cc1csc(NC(=O)Cc2ccc(Br)cc2)n1 | 33.2 | 180.1% | 32.9% | 31.3* | 61.0
CC(C)(C)NC[C@@H](O)COc1cccc2c1CCCC2=O | -38.2 | 22.5% | -1.7% | nt | nt
Cc1ccc(-c2nc3ccc(Cl)cn3c2Nc2ccc3c(c2)OCCO3)s1 | 96.8 | nt | nt | nt | nt
CCc1ccc(NC(=O)CSc2nc(=O)n(Cc3cccnc3)c3c2CCC3)cc1 | -16.9 | nt | nt | nt | nt
COc1ccc(S(=O)(=O)N(CC(=O)NCc2cccnc2)c2ccc(F)cc2)cc1OC | nt | ? | -13.6% | -6.0 | -4.1
CCN(CC(=O)Nc1c(F)cccc1F)C(=O)Cn1[nH]c(=O)c2ccccc2c1=O | 0.0 | -23.7% | -16.1% | nt | nt
